# The sample as a whole holds a higher share of hits than the screen did.
# Sfp inh: inhibitors of Bacillus subtilis Sfp phosphopantetheinyl transferase; Q9F4F7; Biochemical Sfp PPTase activity, qHTS; Potency, µM, for the others: largest response in the series, negative = inhibition, usual class: inhibitors; 310,000 compounds, 3.5% hits; AID 1490;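 further: the enzyme is Sfp with the accession as filed and its product quenches rhodamine fluorescence; 0% = enzyme reaction without inhibitor and -100% = no enzyme wells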
#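 With Hepes-Na pH 7.6 buffer containing 10 mM MgCl2, Sfp (15 nM) modified BHQ-2-YbbR (12.5 uM) using rhodamine-CoA (5 uM). Two reads 30 minutes apart at 525/598 nm yielded each well's rate.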
# G9a inh: G9a (human) methyltransferase inhibition. Q96KQ7. Potency, µM (highest dose often 102 µM), for inactives: top-dose activity, negative = inhibition, actives largely listed as inhibitors. AID 504332. 350,000 compounds, 8.8% hits. G9a H3K9 monomethylation, AlphaScreen, 2 h; further: on the % scale 0 is the no-effect control and ±100 the full control effect; nearly all actives have a fitted effect of over 75% in size
# Target sequence (Q96KQ7 913-1193 limits assumed): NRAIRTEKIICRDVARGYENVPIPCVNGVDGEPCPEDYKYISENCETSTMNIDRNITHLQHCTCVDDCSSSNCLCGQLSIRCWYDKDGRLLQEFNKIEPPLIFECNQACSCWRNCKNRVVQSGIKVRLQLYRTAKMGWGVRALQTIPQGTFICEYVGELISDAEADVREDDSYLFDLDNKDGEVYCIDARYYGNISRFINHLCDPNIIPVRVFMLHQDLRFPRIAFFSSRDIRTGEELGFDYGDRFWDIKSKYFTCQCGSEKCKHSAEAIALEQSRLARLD
#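 Compounds were preincubated with 20 nM G9a for 15 min, after which biotinylated H3K9 peptide (500 nM) and SAM (20 uM) started a 2 h room-temperature reaction. Monomethylated product was quantified by antibody-based AlphaScreen chemiluminescence.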
# ALOX12 inh: inhibitors of human 12S-lipoxygenase ALOX12 | Potency, µM (doses to about 108 µM), for inactives: top-dose activity change, negative = inhibition, actives largely listed as inhibitors | purified 12hLO, xylenol orange hydroperoxide absorbance | 580,000 compounds, 1.1% hits; further: on the % scale 0 is the no-effect control and ±100 the full control effect
#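 Hydroperoxide product was detected by ferrous iron/xylenol orange as the 573 to 405 nm absorbance ratio. Arachidonic acid at 40 uM (final) was turned over for 30 min at room temperature by 150 nM human 12hLO, pH 7.0 Hepes buffer, after 15 min compound preincubation.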
# VDR inh: blocks the human vitamin D receptor | P11473 | VDR-SRC2-3 peptide fluorescence polarization, 2 h | Potency, µM, inactives show max response, negative = inhibition, hits mostly inhibitors | 400,000 compounds, 0.93% hits | AID 504847; further: on the % scale 0 is the no-effect control and ±100 the full control effect
# Target sequence (P11473 whole entry, looked up): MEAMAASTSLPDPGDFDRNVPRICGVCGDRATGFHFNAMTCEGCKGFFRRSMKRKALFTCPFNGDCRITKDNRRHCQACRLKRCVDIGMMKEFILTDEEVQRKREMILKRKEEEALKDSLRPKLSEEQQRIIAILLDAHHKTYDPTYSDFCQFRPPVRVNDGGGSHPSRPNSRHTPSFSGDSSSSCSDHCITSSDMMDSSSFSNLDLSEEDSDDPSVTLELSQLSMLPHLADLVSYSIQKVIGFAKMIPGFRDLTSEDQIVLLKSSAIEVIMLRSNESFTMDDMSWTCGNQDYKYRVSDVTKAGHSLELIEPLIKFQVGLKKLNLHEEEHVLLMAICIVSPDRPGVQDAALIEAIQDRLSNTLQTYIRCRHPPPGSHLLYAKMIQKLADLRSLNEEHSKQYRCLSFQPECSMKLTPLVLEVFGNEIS
#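 Measured by FP: displacement of SRC2-3 coactivator peptide from VDR by library compounds, following a two-hour ambient incubation.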
# GRP78 ERSR act: induces the endoplasmic reticulum stress response in human glioma cells. U87-MG GRP78 promoter luciferase reporter, 16 h. Potency, µM, for inactives: at the highest dose activation, most hits filed as activators. 420,000 compounds, 0.02% hits. AID 602332; further: series mostly up to about 76 µM; % of control where 0% means no effect; nearly all actives have a fitted effect of over 35% in size
#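 ERSR induction read as luciferase luminescence (Bright-Glo, 10 min at room temperature) in stably transfected human U87-MG glioma cells exposed to compounds for 16 h, using GRP78 as sensor.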
# An asterisk follows results filed as active; ? = inconclusive; nt = not tested or not shown; [ ] = another dose, or the depositor's remark. The call rests on the fitted dose curve; in most records, active means well fitted curve in the direction sought with a large enough effect; inconclusive means small, poorly fitted or top-dose-only effect, or another doubt; inactive means no such curve, though single readings can be large; an effect the other way counts as inactive or inconclusive. Potency means the concentration at half of the fitted maximal effect.
SMILES,Sfp inh,G9a inh,ALOX12 inh,VDR inh,GRP78 ERSR act
CCCCSc1nnc2c(n1)OC(c1ccc(Br)s1)N(C(C)=O)c1ccccc1-2 (centres undefined),nt,10µM*,-24.0%,-13.8%,-2.6%
O=C(c1ccc(C(F)(F)F)cc1)N1CCC(=O)N(C(COCc2ccc(C(F)(F)F)cc2)Cc2ccccc2)CC1 (centres undefined),4.5%,44.7µM*,-28.3%,-2.7%,-1.2%
Cc1ccccc1C(=O)N(C)Cc1ccc(-c2ccccc2)cc1,nt,nt,7.0%[176 µM],nt,nt
Nc1c(C(=O)Nc2ccc(F)cc2)sc2nc(-c3ccco3)ccc12,7.94µM*,39.8µM*,?,-1.0%,1.9%
Cc1cccn2cc(COc3ccccc3C(=O)O)nc12,nt,nt,-44.9%,nt,nt
COc1ccc(NC2=C(c3ccc(C(F)(F)F)cc3)C(=O)c3ccccc32)cc1,nt,7.5%[59 µM],-12.3%,-4.7%,-3.4%
CCC1(C)NC(=O)N(NC(=O)c2nn(-c3ccccc3)c(=O)c3ccccc23)C1=O (centres undefined),nt,nt,-29.9%,nt,nt
N#Cc1nc(COc2ccc(F)cc2)oc1NCCN1CCOCC1,11.4%,79.4µM*,-3.0%,-2.8%,2.3%
CCOc1cc(C2C3=C(CC(C)(C)CC3=O)N(CCOC)C3=C2C(=O)CC(C)(C)C3)ccc1OC,13.8%,?,-10.5%,-31.8%,-1.7%
COC(=O)C1=C(C)NC(=O)NC1c1ccc(-c2ccc(F)cc2)o1 (centres undefined),0.3%,?,?,?,0.6%
O=C(COC(=O)c1ccccn1)c1ccc(Br)cc1,19.4%,50.1µM*,-24.5%,7.8%,-0.3%
O=C(/C=C/c1ccc(O)cc1)c1ccccc1O,-43.5%,?,nt,5.62µM*,8.9%
Cc1nn(-c2nnc(NCc3ccccc3)nn2)c(C)c1Br,-4.1%,12.6µM*,?,-10.6%,9.1%
CC1=C/C(=N\Nc2nncc3ccccc23)CC1,nt,nt,50.1µM*,nt,nt
Oc1c(Br)cc(Br)cc1CNc1ccc(F)cc1,-26.7%,44.7µM*,?,-0.2%,-5.0%
COCCNc1nc(-c2cc(C)n(CCc3ccc(OC)cc3)c2C)cs1,39.8µM*,10µM*,?,10.0%,-3.7%
O=C(CCS(=O)(=O)c1cccc2nsnc12)NCc1ccccc1,9.9%,6.0%[59 µM],?,-6.3%,-3.3%
Cn1c(=O)c(NCCO)c2c3c(cccc31)C(=O)c1ccccc1-2,1.7%,19.2%[59 µM],nt,-0.9%,-5.5%
COCCn1c(-c2ccc(Br)cc2)csc1=Nc1cccnc1,-3.5%,39.8µM*,131.9%,2.5%,-7.2%
CNC(=O)c1cccc(-c2cnc(Nc3cccc(F)c3)c3c2CCO3)c1,nt,nt,-15.2%[176 µM],nt,nt
COc1cccc(CNC(=O)Cn2c(=O)c3c(ncn3C)n(C)c2=O)c1,nt,nt,76.5%,nt,nt
Cc1cc(N2C(=O)C(O)=C(C(=O)c3cc4ccccc4o3)C2c2cccs2)no1 (centres undefined),-1.4%,35.5µM*,?,-16.1%,0.7%
COc1cccc(/C=N/n2c(-c3cc(C)[nH]n3)n[nH]c2=S)c1OC,-29.0%,nt,?,-5.8%,-4.0%
O=C(O)/C=C/C(=O)Nc1ccccc1SC(F)(F)C(F)(F)C(F)(F)F,?,44.7µM*,-8.6%,-23.8%,-5.5%
CCCCn1c(CCC(=O)Nc2ccccc2C(C)(C)C)nc2c1c(=O)[nH]c(=O)n2CCC,nt,nt,8.3%,nt,nt
SMILES,Sfp inh,G9a inh,ALOX12 inh,VDR inh,GRP78 ERSR act
CNCc1ccncc1,nt,nt,0.327µM*,nt,nt
COc1ccc(CCN2CCC(CNC(=O)c3cnn(-c4ccc(C)cc4)c3C3CCN(C(=O)OC(C)(C)C)CC3)CC2)cc1,nt,-19.9%[59 µM],39.8µM*,7.4%,-2.3%
Cc1ccc2nc(-c3ccccn3)c(NC3CCCC3)n2c1,4.6%,-42.9%,1.2%,-25.3%,-2.5%
CCn1nccc1C(=O)N1CCC(C(=O)N2CCCCCCNC(=O)CC2)CC1,nt,nt,29.2%,nt,nt
CCc1c(C)sc2nc(N(CC)CCO)n3nc(-c4ccccc4)nc3c12,nt,nt,-6.1%,nt,nt
CC(C)(C)Cc1nnc(NC(=O)c2ccc3c(c2)OCO3)s1,-98.8%,8.91µM*,15.9%,?,2.9%
COc1ccccc1C1=NOC(C(=O)NCCc2ccccc2)C1 (centres undefined),nt,nt,0.7%,nt,nt
O=C(CSc1nc2ccccc2s1)Nc1cc(F)ccc1F,nt,nt,7.4%,nt,nt
CCc1ccccc1N1CC(c2nc3ccccc3n2Cc2cccc(C)c2)CC1=O (centres undefined),nt,1µM*,-2.1%,9.0%,-4.3%
S=C(N/N=C1/CCCCc2ccccc21)NC1CCCCC1,nt,nt,44.7µM*,nt,nt
Cn1nc(-c2ccccc2)cc1NC(=O)c1ccc(Cl)cc1,nt,29.6%[12.7 µM],-15.3%,-14.4%,-1.1%
Cc1ccc(NC(=O)Cc2nc(-c3cc(C)n(-c4cc(C)on4)c3C)cs2)cc1,nt,nt,-82.9%,nt,nt
O=C(N/N=C/c1ccncc1)c1cccc(S(=O)(=O)N2CCCC2)c1,nt,1.9%,11.0%,4.4%,-1.0%
Cc1ccc(C(=O)NCCCN(C)CC(F)(F)F)cn1,nt,nt,7.7%,nt,nt
CCCCCCn1nc(C(=O)OC(C)C(=O)NC(N)=O)c2ccccc2c1=O (centres undefined),nt,nt,2.9%,nt,nt
COc1ccc(Cl)cc1NC(=O)N1CC(C)Oc2ccc(C)cc21 (centres undefined),nt,nt,3.5%,nt,nt
O=C(Nc1ccc2ccccc2c1)c1ccccc1Cl,nt,nt,1.0%,nt,-4.5%
Nc1ccccc1OCCCc1ccccc1,nt,nt,-3.0%,nt,nt
CCCCCNCc1ccc(C)s1,nt,nt,0.1%,nt,nt
Cc1ccccc1C(=O)NC(=S)NCCc1ccccc1,5.3%,?,28.2µM*,-8.2%,-1.0%
N#Cc1c(N)oc(-c2cccs2)c1-c1cccs1,-8.9%,12.6µM*,1.1%,14.0%,0.0%
CN1CCN(c2ccc(NC(=O)c3ccc4c(c3)OCCO4)cc2)CC1,21.1%,44.7µM*,-7.7%,0.8%,-12.0%
S=C(c1ccc(-c2ccc(Cl)cc2Cl)o1)N1CCCC1,14.1µM*,nt,?,?,1.2%
CC(NC(=O)c1cccs1)C1CC2CCC1C2 (centres undefined),nt,nt,3.5%,nt,nt
O=C(c1ccccc1Br)N1CCC(CN2CCOCC2)CC1,nt,nt,26.8%,nt,nt
O=C(NCc1cccnc1)C1(c2cccc(C(F)(F)F)c2)CCOCC1,nt,nt,-29.7%,nt,nt
CC1Cc2ccccc2N1C(=O)CNc1cccc(S(=O)(=O)N2CCCC2)c1 (centres undefined),2.4%,50.1µM*,-25.2%,25.1µM*,-8.0%
Cn1c(/C=C/c2ccccc2)nc2ccccc21,10.1%,4.7%,10.6%,-7.6%,-3.5%
Cc1c(NC(=S)N/N=C/c2cc([N+](=O)[O-])ccc2O)c(=O)n(-c2ccccc2)n1C,-19.1%,56.2µM*,?,0.5%,2.7%

# Screens: PubChem, National Center for Advancing Translational Sciences (NCATS)
